Mcl1 Bid PPI: Mcl-1/Bid interaction inhibition | TR-FRET Mcl-1/Bid-Dy647 peptide binding, 1536-well | inhibition, % at 21.7 µM | Q07820 | 220,000 compounds, 0.97% hits;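 active = compounds that cut the binding signal by more than half at the single screening dose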;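 also: His-tagged Mcl-1 with europium anti-His antibody binding Bid BH3 peptide; 0% = Mcl-1 plus peptide wells and 100% = peptide-only wells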
Target sequence (Q07820 whole entry, looked up): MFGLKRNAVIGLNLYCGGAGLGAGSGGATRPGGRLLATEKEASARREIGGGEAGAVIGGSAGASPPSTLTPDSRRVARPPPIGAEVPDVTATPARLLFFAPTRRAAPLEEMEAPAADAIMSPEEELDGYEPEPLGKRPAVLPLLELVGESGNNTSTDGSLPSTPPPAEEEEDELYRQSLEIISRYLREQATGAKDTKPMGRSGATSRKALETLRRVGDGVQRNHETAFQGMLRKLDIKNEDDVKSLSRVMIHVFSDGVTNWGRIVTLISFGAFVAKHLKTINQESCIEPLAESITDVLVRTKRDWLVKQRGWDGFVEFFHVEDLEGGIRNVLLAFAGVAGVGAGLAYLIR
eIF4E-4G inh: eIF4E/eIF4G interaction inhibition in translation initiation; inhibition, % at 21.7 µM; TR-FRET eIF4E-eIF4GI(517-606) binding, 2 h; 220,000 compounds, 0.37% hits; P63073+Q04637;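 also: 0% = full FRET control wells and 100% = background wells lacking eIF4GI fragment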
p47phox inh: p47phox (human) inhibition | p47phox/p22phox peptide binding, fluorescence polarization, 2 h | inhibition, % at 24.7 µM | 220,000 compounds, 0.53% hits | AID 1274;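 also: 0% = p47phox with labelled peptide and 100% = labelled peptide alone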
14-3-3 Bad inh: disrupts binding of bovine 14-3-3 zeta to phospho-Bad peptide | 220,000 compounds, 0.71% hits | TR-FRET 14-3-3zeta/Dy647-pBad peptide displacement, 1 h | AID 781 | inhibition, % at 21.7 µM | P63103;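 active = inhibition above about 70%, limit read from the data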;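 also: 0% = full 14-3-3 plus peptide FRET controls and 100% = background without 14-3-3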
Target sequence (P63103 whole entry, looked up): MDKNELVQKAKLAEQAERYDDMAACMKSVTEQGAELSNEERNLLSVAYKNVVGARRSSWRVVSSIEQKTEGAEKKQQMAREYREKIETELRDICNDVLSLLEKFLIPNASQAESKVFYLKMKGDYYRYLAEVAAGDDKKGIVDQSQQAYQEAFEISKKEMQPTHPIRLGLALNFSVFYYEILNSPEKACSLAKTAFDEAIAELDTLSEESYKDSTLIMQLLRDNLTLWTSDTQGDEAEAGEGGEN
Mcl-1 Bim block: human Bim-Mcl-1 interaction inhibition. Q07820. Bead-based flow cytometry, Bim peptide-Mcl-1 binding. inhibition, % at 10 µM. 190,000 compounds, 0.1% hits. AID 1009; in the data active = inhibition above about 40%;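 also: 0% = no compound tracer wells and 100% = peptide blocker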
Mcl1-Noxa inh: disrupts binding of human Mcl-1 to Noxa peptide | Q07820 | TR-FRET Mcl-1/Noxa peptide binding, 2 h | inhibition, % at 21.7 µM | 220,000 compounds, 1.5% hits;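 active = compounds that cut the protein-peptide binding signal by more than 50% relative to plate controls in a single-dose test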;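 also: His-tagged Mcl-1 with rhodamine Noxa BH3 peptide and terbium anti-His antibody; 0% = Mcl-1 plus Noxa peptide wells and 100% = peptide-only wells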
Starred values were filed as active, the others as inactive; nt = not tested or not shown; [ ] = another dose, or the depositor's remark. This is a sample that favours compounds with a hit; in the whole collection about 3.3% have one here.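 The calls were made as follows, unless noted: active = inhibition above about 30% (limit read from the data); inactive = the rest.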

SMILES | Mcl1 Bid PPI | eIF4E-4G inh | p47phox inh | 14-3-3 Bad inh | Mcl-1 Bim block | Mcl1-Noxa inh
COc1ccc(CCNCC2C(Oc3ccc(Cl)cc3)C(=O)N2c2ccccc2C)cc1OC (centres undefined) | 5.1 | 5.3 | 8.3 | 4.5 | -2.0 | 22.0
Cc1ccc(-c2cn(-c3ccccc3)c(SCC(N)=O)n2)cc1C | 86.9* | -6.7 | -14.6 | -1.4 | -7.0 | 17.1
COC(=O)c1cccc(NC(=S)NCc2ccc(Cl)cc2)c1 | -17.1 | -3.8 | -6.4 | -13.7 | -6.0 | 9.2
COc1cccc(/C=C/C(=O)OCC(=O)Nc2cccc(S(=O)(=O)N(C)C)c2)c1 | -29.9 | -1.0 | -17.7 | 94.6* | 0.0 | 17.0
Cc1cc(CSc2ccccc2)ccc1NC(=O)c1cccc([N+](=O)[O-])c1 | -15.1 | 71.6*[fluorescence artefact?] | -20.4 | 4.9 | -3.0 | -15.9
Cc1ccc(C(=O)Cn2nc(C(=O)O)c3ccccc3c2=O)cc1C | -9.7 | 0.1 | -4.0 | 1.5 | nt | -12.8
COc1ccc(CNC(=O)c2ccc(-c3ccccc3)cc2)cc1OC | -17.1 | 1.0 | -1.3 | 0.8 | -6.0 | -2.7
CN(CC(=O)Nn1cnnc1)S(=O)(=O)c1ccccc1 | -17.2 | -0.6 | -6.3 | 73.2* | 0.0 | 9.2
COc1ccc(N2CCN(c3cnc4ccccc4n3)CC2)cc1 | -15.9 | 8.4 | -2.2 | 45.9 | 3.0 | 59.0*
O=C1Nc2ccccc2S/C1=C/c1cccs1 | -65.2 | 73.8* | -5.3 | 1.2 | nt | -24.1
COc1cccc(/C=N/n2c(N)c(S(=O)(=O)c3cccs3)c3nc4ccccc4nc32)c1 | 11.7 | -19.2 | -18.0 | 12.7 | 6.0 | -30.7
CCn1c(-c2cc(C3CC3)nc3ccccc23)n[nH]c1=S | -10.8 | 1.8 | 8.6 | 32.2 | -5.0 | 54.7*
CS(=O)(=O)c1ccc2nc(NC(=O)c3ccc(NS(=O)(=O)c4ccc(F)c(F)c4)cc3)sc2c1 | 63.5* | -10.3 | -20.0 | 72.4* | nt | 5.6
CCn1c2ccccc2c2c3ncc4cccn4c3ccc21 | -10.4 | 0.1 | -53.5 | -4.7 | nt | -12.5
COC(=O)c1cc(Nc2cc(C)c3c(O)cccc3n2)cc(C(=O)OC)c1 | -18.1 | -6.4 | -21.1 | 6.7 | nt | 56.2*
CC1CCN(CCCn2c(=S)[nH]c3c(sc4ccc([N+](=O)[O-])cc43)c2=O)CC1 | -41.0 | 1.1 | -0.2 | -8.5 | 1.0 | 47.8
COC(=O)N/N=C/c1cc(OC)c(O)c([N+](=O)[O-])c1 | -22.5 | 0.4 | -3.6 | -17.5 | -3.0 | 32.5
CC(C)[C@H](NC(=O)NCCC1=CCCCC1)C(=O)O | 93.7* | 0.2 | -9.1 | 2.1 | nt | -0.6
CCc1cc2c(NCc3ccco3)ncnc2s1 | 15.6 | 7.3 | -14.9 | 87.2* | 0.0 | 31.4
C=CCNC(=O)c1ccc(-c2nc(-c3ccc(Cl)c(Cl)c3)cs2)cc1 | -15.1 | -1.4 | 1.8 | 7.6 | 0.0 | 5.4
COc1ccc(OCC(=O)N2CC3(C)CC2CC(C)(C)C3)cc1 (centres undefined) | -14.7 | 36.2* | 2.1 | -2.2 | 0.0 | 5.4
COc1cccc(C(=O)NC2CC3CCCC(C2)N3CC(=O)Nc2ccc(N(C)C)cc2)c1 (centres undefined) | -44.9 | -1.6 | -3.6 | 9.7 | 0.0 | 34.1
Cc1cccc(C2(c3cccc(C)c3)CC2C(=O)Nc2ccc([N+](=O)[O-])cc2O)c1 (centres undefined) | -13.1 | -3.6 | -23.7 | -15.0 | -4.0 | 14.5
O=C1c2cccc3c(O)ccc(c23)C(=O)N1Cc1ccccc1 | 1.4 | 3.0 | 36.8* | -20.3 | nt | -129.0
O=C(O)COn1c(-c2ccccc2)nc2ccc([N+](=O)[O-])cc21 | 15.4 | 20.8 | 9.3 | 53.3 | 1.0 | 54.6*
SMILES | Mcl1 Bid PPI | eIF4E-4G inh | p47phox inh | 14-3-3 Bad inh | Mcl-1 Bim block | Mcl1-Noxa inh
CCN1CCN(CCOc2ccccc2-c2ccccc2)CC1 | 20.3 | -1.9 | -0.7 | 28.7 | -1.0 | 12.3
CCC(C)[C@H](NC(=O)N1CCC(C)CC1)C(=O)OC (some centres undefined) | -0.9 | 1.4 | -16.6 | -0.8 | nt | 3.9
CCOc1ccc(/C=N/OCC(=O)NCc2ccco2)cc1 | -1.5 | 1.3 | -1.9 | -2.6 | -1.0 | 4.7
COc1ccc(NC(=O)CN2CCN(c3ccccc3F)CC2)cc1 | -14.2 | 4.8 | -15.0 | 2.9 | -7.0 | 11.3
O=C(CSc1ncccn1)Nc1ncc(C(F)(F)F)cc1Cl | -21.1 | 2.8 | -6.6 | -2.5 | -1.0 | 12.3
CCN(CC)c1nc2c3c(nc4c(c3c1C#N)CC(=O)N4c1ccc(Cl)cc1)NC(C)=N2 | 27.1 | -1.9 | -35.4 | -10.8 | 2.0 | 82.5*
CCN(CC)C(=O)Cn1cc(SCC(=O)NC2CCCC2)c2ccccc21 | -25.6 | -2.2 | -1.5 | -7.8 | 0.0 | -4.8
Cc1[nH]c2ccccc2c1C(c1ccccn1)N1CCC(C(N)=O)CC1 (centres undefined) | 17.2 | 1.9 | 13.8 | 3.6 | -1.0 | 56.6*
O=C(C1CCCN(Cc2cccnc2)C1)N1CCCCC1 (centres undefined) | 52.3* | 0.5 | -9.0 | 25.6 | -5.0 | 0.8
CCOC(=O)/C=C/C(=O)Nc1cccc([N+](=O)[O-])c1 | -7.6 | 17.4 | 0.9 | 15.8 | 0.0 | 66.5*
O=C(Nc1ccc(N2CCCCCC2)cc1)c1ccccc1Cl | -60.5 | 15.1 | 1.8 | 10.9 | -2.0 | 51.6*
Cc1ccc(C(=O)N2CC(=O)Nc3ccc(F)cc3C2c2ccc(F)cc2)cc1[N+](=O)[O-] (centres undefined) | 52.7* | 3.1 | 8.2 | 11.3 | -4.0 | 9.0
CC12CCC(C(=O)N3CCN(Cc4ccccc4)CC3)(OC1=O)C2(C)C (centres undefined) | -14.3 | 3.8 | 31.8* | -7.4 | -1.0 | -3.2
O=C(NCCc1ccc(F)cc1)c1cc(=O)c2ccccc2o1 | -1.9 | 3.5 | -8.1 | -4.7 | 1.0 | -0.1
CC(C)(c1ccccc1)c1ccc(OCC(O)CNC2CCN(Cc3ccccc3)CC2)cc1 (centres undefined) | 29.3 | 6.1 | 14.8 | 30.0 | -3.0 | 10.0
CCCS(=O)(=O)N1CCN(Cc2ccccc2OCC)CC1 | 40.6 | -1.4 | -4.5 | 29.3 | 0.0 | 3.3
CCOc1cc(/C=C2\SC(=O)N(CC(=O)Nc3ccccc3F)C2=O)cc([N+](=O)[O-])c1O | -12.6 | 0.9 | -6.2 | -2.3 | 0.0 | 32.1
O=C(CNc1ccc2ccccc2c1)N/N=C/c1ccc([N+](=O)[O-])o1 | 64.6* | -3.8 | 5.1 | 36.9 | 0.0 | 70.5*
Cc1c(C#N)c(O)n(C)c(=O)c1N=Nc1ccc(S(N)(=O)=O)cc1 | -29.9 | 2.3 | -5.5 | -5.2 | 5.0 | 27.8
CCOc1ccc(-c2nc(N)ncc2-c2ccccc2)c(O)c1 | 50.9* | -6.8 | -6.8 | 13.8 | -2.0 | 25.6
O=C(Cn1c2ccccc2c(=O)c2ccccc21)N/N=C/c1cc([N+](=O)[O-])ccc1N1CCCCC1 | 67.0* | -0.5 | 2.3 | 70.0 | -8.0 | 43.4
COC(=O)N1[C@H](C)C=C[C@]1(Cc1ccccc1)C(=O)O | -5.6 | 3.6 | 3.1 | 7.1 | 2.0 | -6.8
O=C(COC(=O)CCCc1c[nH]c2ccccc12)Nc1ccc2c(c1)OCO2 | -31.8 | -4.3 | -15.7 | -13.2 | -6.0 | 55.6*
O=C(O)CNc1nc(-c2ccccc2)nc2c1oc1ccccc12 | -15.8 | -1.1 | 0.0 | 0.6 | nt | -0.2
